Compound activity deposited in PubChem by National Center for Advancing Translational Sciences (NCATS).
KDM5B inhibitor: Primary screen for KDM5B Histone Demethylases FDH-coupled qHTS; KDM5B demethylase, FDH-coupled NADH fluorescence (FDH is formaldehyde dehydrogenase); Potency, µM (top dose mostly 57.7 µM), hits mostly inhibitors; 220,000 compounds, 2.6% hits; note: nearly all actives have a fitted effect of over 70% in size
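Compound dilutions met 200 nM (final) KDM5BΔAP for 10 min at room temperature before substrate addition. The substrate mix held 12.5 µM H3K4me3 with cofactors 25 µM α-ketoglutarate and 50 µM Fe²⁺. NADH signal gain over 30 min defined activity.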
SNCA expr inh: Primary qHTS assay for inhibitors of alpha-synuclein gene (SNCA) expression; HEK-293 SNCA-luciferase knock-in, luminescence, 24 h; 140,000 compounds, 0.17% hits; Potency, µM (top dose mostly 57.2 µM), hits mostly inhibitors; note: nearly all actives have a fitted effect of over 45% in size
SNCA viab count: GF-AFC viability counterscreen for inhibitors of alpha-synuclein gene (SNCA) expression | HEK-293-SNCA-luc viability, GF-AFC fluorescence, 24 h | Potency, µM (doses to about 57.1 µM), most hits filed as cytotoxic | 150,000 compounds, 0.12% hits | AID 1671193, 2021; note: nearly all actives have a fitted effect of over 30% in size
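HEK-293-SNCA-luc cells (1500/well) plated 24 h, then exposed 24 h to a dilution series; GF-AFC added 30 min at 37C, fluorescence 405/540 nm; normalised to medium-only and DMSO wells, Hill fit.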
IP6K1 inh: Primary qHTS assay for small molecule inhibitors of Inositol hexaphosphate kinase 1 (IP6K1). Inositol hexakisphosphate kinase 1 (Homo sapiens), Q92551. IP6K1 kinase, ADP-Glo luminescence, 2 h; active compounds read low. activity change, % (series mostly up to about 58 µM). 140,000 compounds, 0.81% hits; in the data active = activity change below about -25%
Target sequence (Q92551 whole entry, looked up): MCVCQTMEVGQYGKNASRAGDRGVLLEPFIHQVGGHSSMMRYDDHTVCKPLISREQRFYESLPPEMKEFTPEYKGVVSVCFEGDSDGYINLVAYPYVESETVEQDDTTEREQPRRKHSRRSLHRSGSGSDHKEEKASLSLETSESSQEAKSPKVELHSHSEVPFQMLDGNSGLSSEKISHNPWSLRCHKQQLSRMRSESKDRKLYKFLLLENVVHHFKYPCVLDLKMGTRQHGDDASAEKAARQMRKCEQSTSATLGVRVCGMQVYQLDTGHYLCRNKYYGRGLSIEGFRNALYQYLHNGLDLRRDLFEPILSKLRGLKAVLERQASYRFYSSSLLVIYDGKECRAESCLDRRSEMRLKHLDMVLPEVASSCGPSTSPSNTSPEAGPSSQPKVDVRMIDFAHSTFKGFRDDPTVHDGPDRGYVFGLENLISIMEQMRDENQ
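ADP-Glo luminescence measures ADP made by human IP6K1 during a 2 h RT reaction with ATP/IP6 (mix at 1.3 mM/130 uM); top library doses 57.5 and 19.1 uM final.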
IP6K1 conf: Confirmatory qHTS assay for small molecule inhibitors of Inositol hexaphosphate kinase 1 (IP6K1); shares compounds with IP6K1 inh; recombinant IP6K1 kinase, ADP-Glo luminescence, 2 h; Potency, µM (doses to about 49 µM), usual class: inhibitors; 1,200 compounds, 13% hits; AID 1645852, 2021; note: nearly all actives have a fitted effect of over 65% in size
Large screens that a line does not name were inactive (follow-up assays come after a bar, where shown). Rows were chosen to be rich in hits. Some 3% of all compounds tested hit in one or more screens of this group. Unless noted, calls come from the whole dose curve; as a rule, active = well fitted curve in the direction sought with a large enough effect; inconclusive = small, poorly fitted or top-dose-only effect, or another doubt; inactive = no such curve, though single readings can be large; an effect the other way counts as inactive or inconclusive.

CCCC(C)C(=O)N1CCc2[nH]nc(C(=O)NCCCc3ccccc3)c2C1 (stereo not drawn)	SNCA expr inh inconclusive (no result: KDM5B inhibitor)
O=C(Nc1cc(F)ccc1F)c1cc2nc(-c3ccco3)cc(C(F)(F)Cl)n2n1	KDM5B inhibitor inconclusive, IP6K1 inh -26 | IP6K1 conf inactive
O=C(COc1c(Cl)cccc1Cl)Nc1cccc2cccnc12	none (no result: SNCA expr inh, SNCA viab count, IP6K1 inh)
CCC1CCCCN1CCCNC(=O)CCc1cc2cc(OC)ccc2[nH]c1=O (stereo not drawn)	KDM5B inhibitor 31.6µM
CN(C)C(=O)NC1(c2ccccc2)CCN(CCC[C@]2(c3ccc(Cl)c(Cl)c3)CCCN(C(=O)c3ccccc3)C2)CC1	SNCA viab count inconclusive (no result: KDM5B inhibitor, SNCA expr inh)
COc1ccc2[nH]c(=O)c(CCC(=O)NCCc3ccccn3)cc2c1	KDM5B inhibitor inconclusive
Cn1cc(-c2ccc3nnc(C(F)(F)c4ccc5ncccc5c4)n3n2)cn1	none (no result: KDM5B inhibitor) | IP6K1 conf inactive
COc1ccc(C(=O)N(Cc2cc(OC)c(OC)c(OC)c2)CC2CCCO2)cc1 (stereo not drawn)	KDM5B inhibitor inconclusive, SNCA viab count inconclusive, IP6K1 inh -25 | IP6K1 conf inactive
O=C(Nc1ccccc1)c1ccc2c(c1)CCC2	none (no result: SNCA expr inh, SNCA viab count, IP6K1 inh)
Cc1ccn2c(=O)cc(CSc3ccccc3NS(=O)(=O)c3ccc(C(C)C)cc3)nc2c1	none (no result: SNCA expr inh, SNCA viab count, IP6K1 inh)
CCN(CC)CCNC(=O)c1c(C)[nH]c(/C=C2\C(=O)Nc3ccc(Cl)cc32)c1C	none (no result: KDM5B inhibitor, SNCA expr inh, SNCA viab count, IP6K1 inh) | IP6K1 conf inactive
Cc1ccc(-c2cc(N3CCC(CNC(=O)c4ccc[nH]4)CC3)n[nH]2)cc1	KDM5B inhibitor inconclusive
Fc1ccc(NN=C2c3ccccc3-c3ccccc32)c(F)c1	none (no result: SNCA expr inh, SNCA viab count, IP6K1 inh)
O=C(c1cn[nH]c1-c1ccc(Cl)cc1)N1CCCCC1	none (no result: SNCA expr inh, SNCA viab count, IP6K1 inh)
NC(=O)Cc1c[nH]c2ncc(-c3ccc4c(c3)OCO4)cc12	KDM5B inhibitor 35µM, IP6K1 inh -47 | IP6K1 conf 15µM
O=C1NC(=O)/C(=C/c2ccc(-c3ccc(F)cc3O)o2)S1	none (no result: KDM5B inhibitor, IP6K1 inh) | IP6K1 conf 2.6µM
Cc1cccc(Cc2c(C)nc3nc(SCC(=O)NCc4ccc(F)cc4)nn3c2C)c1	KDM5B inhibitor inconclusive, IP6K1 inh -37 | IP6K1 conf inconclusive
Cc1cc2cc(-c3c(C)noc3C)nc(-c3ccsc3)c2o1	KDM5B inhibitor inconclusive
COc1ccc(N2CCN(CC(O)COc3ccc(C(C)(C)C)cc3)CC2)cc1 (stereo not drawn)	KDM5B inhibitor inconclusive, IP6K1 inh -29 | IP6K1 conf inactive
CN(C)Cc1cccc(-c2cc3c(ccn3Cc3ccncc3)c(N3CCOCC3)n2)c1	KDM5B inhibitor 40µM
O=C(NOC[C@H](O)CO)c1ccc(F)c(F)c1Nc1ccc(I)cc1F	none (no result: KDM5B inhibitor) | IP6K1 conf inactive
Cc1cc(C)n(Cc2ccc(C(=O)NN)o2)n1	none (no result: SNCA expr inh, SNCA viab count, IP6K1 inh)
COc1ccc(N2C(=O)CN(Cc3ccccc3OC)[C@H]3CS(=O)(=O)C[C@H]32)cc1Cl	none (no result: SNCA expr inh, SNCA viab count, IP6K1 inh)
O=C(O)c1cc(-c2ccccc2CO)cc(S(=O)(=O)N2CCCCCC2)c1	IP6K1 inh -30 | IP6K1 conf inactive
CN(Cc1nc(-c2ccncc2)no1)C1CCC2(CCNCC2)CC1	IP6K1 inh -41 | IP6K1 conf inactive
CCCOc1nc2ccccc2nc1N1CCC(C(=O)NCc2ccccc2Cl)CC1	none (no result: SNCA expr inh, SNCA viab count, IP6K1 inh)
N#C/C(=C\c1cc(Br)c(O)c(Br)c1)c1nc2ccccc2c(=O)[nH]1	KDM5B inhibitor inconclusive, IP6K1 inh -29 | IP6K1 conf 1.8µM
Cc1ccc(C(=O)NNC(=S)NC(C)(C)C)cc1	none (no result: SNCA expr inh, SNCA viab count, IP6K1 inh)
O=S(=O)(NCCO)c1ccc(Cl)c2ccccc12	none (no result: SNCA expr inh, SNCA viab count, IP6K1 inh)
O=C(NCc1ccc2c(c1)CCN2C(=O)c1ccncc1)c1ccccc1F	IP6K1 inh -30 | IP6K1 conf inactive
COC(=O)c1c(SCC(=O)Nc2cc(C)cc(C)c2)[nH]c2ccccc2c1=O	IP6K1 inh -47 | IP6K1 conf inconclusive
Cn1nnnc1Sc1ncnc2scc(-c3ccc(C#N)cc3)c12	none (no result: KDM5B inhibitor, SNCA expr inh, SNCA viab count, IP6K1 inh) | IP6K1 conf inactive
